High-throughput results deposited in PubChem by National Center for Advancing Translational Sciences (NCATS).
GLS inhibitor: inhibitors of human glutaminase (GLS) | O94925 | GLS enzymatic activity, qHTS titration | Potency, µM (series often up to 45.5 µM), for the others: top-dose activity change, negative = inhibition, actives largely listed as inhibitors | 410,000 tested, 0.21% active; further: on the % scale 0 is the no-effect control and ±100 the full control effect
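Two-point fluorescence kinetic (t0, 30 min RT) for hKGA; glutamate detected via glutamate oxidase–HRP–Amplex Red. Substrate: 1 mM L-glutamine solution; buffer 45 mM KH2PO4, pH 8.2.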
PLK1 PBD inh: inhibitors of human PLK1 polo-box domain binding; Plk1 PBD binding of FITC phosphopeptide, fluorescence polarization; Potency, µM, inactives show max response, negative = inhibition, hits mostly inhibitors; AID 720504; 360,000 tested, 2.8% active; P53350; further: series mostly up to about 57 µM; on the % scale 0 is the no-effect control and ±100 the full control effect; nearly all actives have a fitted effect of over 65% in size
Mito fusion yeast: blocks mitochondrial division or promotes mitochondrial fusion; S. cerevisiae fusion-defective mutant growth rescue, CellTiterGlo 48 h; Potency, µM (series often up to 46.1 µM), inactives show at the top dose growth rescue (activation), hits mostly activators; 320,000 tested, 0.23% active; further: % of control where 0% means no effect; nearly all actives have a fitted effect of over 45% in size
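Growth-rescue viability read-out: after 48 h at the non-permissive 37C in glycerol/ethanol YPEG, yeast mitochondrial fusion mutants are measured by CellTiterGlo luminescence; compounds (23 nl pinned per well) restoring growth score as division inhibitors or fusion activators.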
PKM2 activator: activators of human pyruvate kinase M2; P14618; purified PKM2, Kinase-Glo ATP luminescence, activation; response scale: 0% is enzyme alone, no compound; Potency, µM (highest dose often 57.5 µM), for inactives: at the top dose activation, hits mostly activators; 260,000 tested, 0.34% active; AID 1631; further: on the % scale 0 is the no-effect control and ±100 the full control effect; nearly all actives have a fitted effect of over 55% in size
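Purified hPK-M2 (>95% pure) converted ADP (0.1 mM final) to ATP with 0.5 mM PEP in 50 mM imidazole pH7.2, KCl, MgCl2, Tween 20, BSA; 1 h at room temperature. ATP detected by Kinase-Glo luminescence.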
VDR inh: vitamin D3 receptor (human) inhibition. VDR-SRC2-3 peptide fluorescence polarization, 2 h. Potency, µM, without a hit: max response, negative = inhibition, hits mostly inhibitors. 400,000 tested, 0.93% active; further: on the % scale 0 is the no-effect control and ±100 the full control effect
Target sequence (P11473 whole entry, looked up): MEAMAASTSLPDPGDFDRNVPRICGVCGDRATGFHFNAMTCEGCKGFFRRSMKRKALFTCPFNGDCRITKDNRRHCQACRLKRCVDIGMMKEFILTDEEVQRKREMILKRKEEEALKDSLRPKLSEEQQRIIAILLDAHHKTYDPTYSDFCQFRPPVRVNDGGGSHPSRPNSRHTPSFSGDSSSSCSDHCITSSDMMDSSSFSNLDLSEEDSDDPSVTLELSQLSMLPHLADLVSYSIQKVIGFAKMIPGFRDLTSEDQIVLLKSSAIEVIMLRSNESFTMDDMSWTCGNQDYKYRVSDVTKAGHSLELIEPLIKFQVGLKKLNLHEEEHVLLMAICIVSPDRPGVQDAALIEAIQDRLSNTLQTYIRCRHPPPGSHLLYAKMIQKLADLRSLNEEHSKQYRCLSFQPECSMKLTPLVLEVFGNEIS
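After 23 nl compound addition and a short centrifugation, plates sat for 2 hours at ambient temperature; polarization of fluorescence then indicated loss of VDR binding to peptide SRC2-3.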
KAT2A inh: blocks human GCN5L2 histone acetyltransferase. AID 504327. Potency, µM (top dose mostly 58.9 µM), for inactives: at the top dose activity change, negative = inhibition, hits mostly inhibitors. GCN5L2 HAT assay, ThioGlo1 CoA-SH fluorescence. 390,000 tested, 0.21% active; further: on the % scale 0 is the no-effect control and ±100 the full control effect
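GCN5L2 (20nM final) in 50mM HEPES, 0.1mM EDTA pH 7.5, 0.01% Tween-20 was preincubated 15 min at room temperature with compound, then given ThioGlo1 (50uM), H3(1-25) peptide (75uM) and acetyl-CoA (70uM); CoA-thiol fluorescence (Ex340/Em540) was read at 0 and 20 min.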
The depositor's hits bear a star; ? = inconclusive; . = no result given; ! = not active in a repeat; [ ] = another dose, or the depositor's remark. An excerpt weighted towards active compounds, which were near 3.4% of everything screened. The call rests on the fitted dose curve; in most records, active means well fitted curve in the direction sought with a large enough effect; inconclusive means small, poorly fitted or top-dose-only effect, or another doubt; inactive means no such curve, though single readings can be large; an effect the other way counts as inactive or inconclusive. Potency means the concentration at half of the fitted maximal effect.

SMILES	GLS inhibitor	PLK1 PBD inh	Mito fusion yeast	PKM2 activator	VDR inh	KAT2A inh
CN(CCC#N)C(=O)COC(=O)c1cccnc1Nc1ccccc1F	-2%	27µM*	-10%	0%	-11%	1%
Cc1noc(C)c1C(=O)N1CCC2(CCCN(C(=O)Nc3cccc(F)c3)C2)CC1	.	.	.	.	0%	0%
COc1ccc2c(c1)c(=O)oc1c(C)c(OCc3ccc(C(=O)O)cc3)ccc12	?	30µM*	-5%	.	-6%	-11%
Cc1ccc(S(=O)(=O)N2CCCCC2)cc1	-2%	3%	7%	.	9%	0%
Cc1ccc(S(=O)(=O)c2nnn3c2nc(N2CCN(c4ccc(F)cc4)CC2)c2cc(Cl)ccc23)cc1C	1%	.	.	.	-16%	1%
COc1ccc(NC(=O)c2ccccn2)cc1	0%	-8%	-7%	-66%	7%	-5%
CC(C)Oc1ccc(OCCn2c(=S)[nH]c3c(N)ncnc32)cc1	-8%	11µM*	4%	-9%	-1%	?
NC(=O)CSc1nc2scc(-c3ccco3)c2c(=O)n1-c1ccccc1	-10%	-21%	3%	?	79µM*	-21%
CCCn1c(NCc2cccc(OC)c2OC)nc2ccccc21	23%	-9%	-1%	3%	11%	-4%
O=C(CCOc1ccccc1)N1CCN(c2ccc(O)cc2)CC1	11µM*	2%	-5%	22%	5%	-4%
C/C(=N\NC(=O)c1cccc(N/N=C(\C)c2ccncc2)c1)c1ccncc1	38%	27µM*	-2%	-3%	-20%	-11%
O=C(CN1C(=O)CCSc2ccccc21)Nc1ccc2c(c1)OCO2	6%	-5%	5%	9%	9%	-2%
CN(C)N1C(N)=C(C#N)C(c2cccs2)C2=C1CCCC2=O (stereo not drawn)	-15%	30µM*	?	10%	0%	-8%
CC(=O)N1c2ccc(S(=O)(=O)NCC3CCC(C(=O)Nc4ncccc4C)CC3)cc2CC1C (stereo not drawn)	-3%	21µM*	-1%	.	?	2%
CC(C)CC(=O)n1sc(NC(=O)c2ccccc2)nc1=O	2%	-7%	7%	1%	45µM*	-6%
Cc1cc(C)c2c(=O)[nH]c(SCC(=O)Nc3cccc(S(=O)(=O)N(C)C)c3)nc2n1	-3%	-6%	-4%	.	-11%	0%
O=C(COc1ccccc1)N1CCN(S(=O)(=O)c2cccs2)CC1	4%	-9%	4%	7.9µM*	16%	1%
COC(=O)CS(=O)(=O)c1nnc([C@H](Cc2ccccc2)NC(=O)OC(C)(C)C)o1	9%	11µM*	-1%	?	?	-7%
O=C(O)c1cnc(-c2ccccc2)nc1Sc1cccc(Cl)c1	0%	30µM*	17%	6%	-4%	0%
Cn1c(=O)c2c([nH]c(=O)n2Cc2ccc(Cl)cc2Cl)n(C)c1=O	5%	.	.	.	-11%	-4%
CCN1CCN(CC(O)COc2ccc3c(c2)CCC3)CC1 (stereo not drawn)	-9%	0%	-2%	2%	15%	-6%
O=C(NCc1ccc(Cl)cc1)c1ccc(CSCc2cccc(Cl)c2)o1	5%	.	.	.	-1%	-5%
Cc1ccc(-c2nc(CNC(=O)NC3CCCCC3)c(C)o2)cc1	6%	.	.	.	12%	-3%
Cc1ccc(N2CCN(CC(O)COc3ccccc3)CC2)cc1 (stereo not drawn)	21%	-11%	-2%	0%	2%	-15%
CCc1ccc(NC(=O)Cn2ncc3c(C)n(Cc4cccc(Cl)c4)c(C)c3c2=O)cc1	9%	.	.	.	1%	1%
SMILES	GLS inhibitor	PLK1 PBD inh	Mito fusion yeast	PKM2 activator	VDR inh	KAT2A inh
CCCc1nnc(SCc2ccc(OC)cc2)n1N	?	21µM*	2%	-3%	25µM*	-15%
O=C(O)CCN1C(=O)CC(N2C(=O)/C(=C/c3ccc(Cl)cc3)SC2=S)C1=O (stereo not drawn)	5%	24µM*	3%	4%	-23%	?
COc1ccc(CN2C(=O)c3cccnc3C2=O)cc1S(=O)(=O)NC(C)C	-1%	-6%	-13%	.	25%	-2%
Cc1ccc(S(=O)(=O)c2ccc(C)cc2)cc1	-6%	-2%	1%	9%	4%	-6%
CC1(C(=O)NS(=O)(=O)c2ccccc2)CCN1C(=O)Cc1cccs1 (stereo not drawn)	4%	-5%	.	.	.	.
CC1(C)OC(=O)C2=C(C[C@@H](CCC(F)(F)F)O[C@H]2c2ccc(F)cc2)O1	1%	-3%	.	.	.	.
Nc1ccc(O)c2c1C(=O)c1ccccc1C2=O	7.9µM*	?	-8%	0%	?	?
Cc1ccccc1-n1ncc(C(C)NS(=O)(=O)c2sccc2C)c1C (stereo not drawn)	1%	-8%	1%	-1%	4%	?
Cn1c(=O)c2c(ncn2Cc2ccccc2)n(C)c1=O	2%	27µM*	-3%	0%	-25%	2%
CCc1cc(=O)oc2c3c(c(Cl)cc12)OCN(Cc1cccc(OC)c1)C3	25%	.	.	.	-4%	-24%
CO[C@H]1C[C@@H]2CC[C@@H](C)[C@@](O)(O2)C(=O)C(=O)N2CCCC[C@H]2C(=O)O[C@H]([C@H](C)C[C@@H]2CC[C@@H](O)[C@H](OC)C2)CC(=O)[C@H](C)/C=C(/C)[C@@H](O)[C@@H](OC)C(=O)[C@H](C)C[C@H](C)C=C/C=C\C=C/1C	.	.	.	.	-24%	.
COc1cc(/C=C2/SC(=O)N(Cc3ccccc3Cl)C2=O)ccc1OCc1ccncc1	-8%	-4%	0%	11%	89µM*	-3%
CC(C)(C)NS(=O)(=O)c1ccc(CCC(=O)Nc2ccc3c(c2)OCO3)cc1	5%	-10%	-1%	0%	-5%	-1%
C[C@@H](O)CCC[C@H](O)/C=C/[C@H]1[C@H](O)CC(=O)[C@@H]1C/C=C\CCCC(=O)O	.	.	.	.	-8%	.
C[C@@H]1CN([C@H](C)CO)C(=O)Cc2cc(NC(=O)Cn3cnnn3)ccc2O[C@@H]1CN(C)Cc1ccc(Cl)c(Cl)c1	9%	-15%	.	.	-10%	-13%
COc1ccc(CCNC(=O)CCC(=O)n2ncc3ccc(Cl)cc32)cc1OC	-9%	-9%	0%	4%	-1%	2%
Cc1[nH]n(-c2ccccc2)c(=O)c1C(c1ccccc1[N+](=O)[O-])C(C#N)C#N (stereo not drawn)	-13%	30µM*	-2%	.	89µM*	1%
COC(=O)c1ccc(COc2ccccc2/C=C/C(=O)c2ccc(OCC(=O)O)cc2)cc1	?	-17%	23%	?	-8%	-27%
COc1ccc(OCC(=O)N/N=C2\CCCCc3ccccc32)cc1	?	11µM*	-2%	3%	-26%	-19%
O=C(COc1ccc(F)cc1)Nc1nc(-c2cccnc2)cs1	2%	-27%	.	.	.	.
